# Measured values published in PubChem BioAssay AID641 (Vanderbilt High Throughput Screening Facility, 2007).
# Screen size: about 58,000 compounds; about 3,400 (5.9%) were called active.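 How the source made its calls: active means luminescence count or its row- and column-corrected plate score outside the 99.7% band of the plate's sample wells, on either side; inactive means the rest.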 The entries come from a sample that favours actives as a whole.
# Target: D(1A) dopamine receptor (Homo sapiens) (UniProt P21728)
# Sequence (P21728 whole entry, looked up): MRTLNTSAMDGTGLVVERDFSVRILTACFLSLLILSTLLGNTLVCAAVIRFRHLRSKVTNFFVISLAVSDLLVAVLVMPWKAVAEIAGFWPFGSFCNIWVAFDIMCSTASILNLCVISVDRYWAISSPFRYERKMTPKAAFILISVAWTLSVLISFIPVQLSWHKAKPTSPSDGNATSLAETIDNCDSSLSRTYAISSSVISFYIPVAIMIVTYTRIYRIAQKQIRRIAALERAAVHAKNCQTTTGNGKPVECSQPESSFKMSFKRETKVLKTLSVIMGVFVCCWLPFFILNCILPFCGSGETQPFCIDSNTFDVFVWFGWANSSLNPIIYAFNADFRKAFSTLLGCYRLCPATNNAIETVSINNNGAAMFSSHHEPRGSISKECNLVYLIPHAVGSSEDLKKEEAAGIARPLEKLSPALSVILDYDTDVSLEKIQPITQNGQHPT
# Assay: D1 CRE-luciferase signal change, two-sided – cell-based, HEK293 D1, dopamine EC30, D1 allosteric modulator project, primary screen (AID 641)
# Conditions: dopamine EC30 potentiation, at 10 µM, actives deviate in either direction
row,SMILES,B-score
1,C/C(O)=C\c1nc(=O)c2c(C)cc(C)nc2n1-c1ccccc1,0.549 (inactive)
2,CCn1nnc(NC(=O)c2c(OC)cccc2OC)n1,-0.273 (inactive)
3,Cn1c(-c2ccc(C(=O)c3ccccc3)s2)nc2ccccc21,-0.58 (inactive)
4,Cc1cccc(-n2ncc3c(N4CCc5ccccc54)ncnc32)c1,-0.748 (inactive)
5,CCSc1nc(C)nc2c1oc1ccccc12,10.5 (active)
6,Cc1ccc(S(=O)(=O)C2(S(=O)(=O)c3ccc(C)cc3)CCCC2)cc1,0.0184 (inactive)
7,COc1ccc(C(=O)NCCc2ccc(S(N)(=O)=O)cc2)cc1OC,-0.0032 (inactive)
8,COc1ccc(-n2ncc3c(N4CCCc5ccccc54)ncnc32)cc1,0.526 (inactive)
9,C=CCSc1nc2c(c(=O)[nH]1)C(C(C)C)C(C#N)=C(N)O2 (stereo not given),10.1 (active)
10,CCNC(=O)CCc1nc(-c2ccc(C(C)(C)C)cc2)no1,-0.735 (inactive)
11,O=c1c2ccccc2oc2nc3n(c(=O)c12)CCCS3,0.013 (inactive)
12,N#Cc1c2c(c(N3CCN(CCO)CC3)n3c1nc1ccccc13)CCCC2,4.34 (active)
13,O=P(O)(CN1CCCCC1)CN1CCCCC1,-0.0507 (inactive)
14,Cn1c(/C(C#N)=C2/CCCCCN2)nc2ccccc21,11.4 (active)
15,O=C(CSc1nc2ncccc2[nH]1)Nc1ccc2c(c1)OCCO2,0.287 (inactive)
16,COc1ccc(C(=O)N2CCC(C(=O)Nc3cccc(C)c3)CC2)cc1OC,-0.521 (inactive)
17,Cc1nc(SC(C)C)[nH]c(=O)c1Cc1ccccc1,0.348 (inactive)
18,CCN1CCCC1CNc1ncnc2c1[nH]c1ccc(F)cc12 (stereo not given),-0.311 (inactive)
19,CC1(C)Cc2c(sc3nc4n(c(=N)c23)CCCCC4)CO1,0.888 (inactive)
20,COCCn1nnnc1C(c1cc2ccc(OC)cc2[nH]c1=O)N1CCc2ccccc2C1 (stereo not given),-0.278 (inactive)
21,CCC(=O)NC(=Nc1nc2ccccc2s1)NC(=O)CC,11.5 (active)
22,CCOC(=O)c1cc2n(c1C)-c1ccccc1C2=O,4.61 (active)
23,COc1ccccc1Oc1ccc(S(=O)(=O)Nc2cccnc2)cc1,-1.35 (inactive)
24,CCC(C)n1[nH]c(=O)cc1N (stereo not given),-0.0177 (inactive)
25,CS(=O)(=O)N1CCN(C(=O)Cc2ccccc2)CC1,-1.05 (inactive)

row,SMILES,B-score
1,c1ccc(-n2ncc3c2ncn2c(CSc4nc5ccccc5s4)nnc32)cc1,-0.538 (inactive)
2,Cc1ccc(S(=O)(=O)NC(C)C(=O)Nc2ccccc2C(=O)N2CCCC2)cc1 (stereo not given),-1.42 (inactive)
3,O=C1CC(N2CCN(C(c3ccccc3)c3ccccc3)CC2)C(=O)N1 (stereo not given),-0.246 (inactive)
4,CCCC(=O)C1=C(N(C)c2ccccc2)CC(C)(C)C(C(=O)OC)C1=O (stereo not given),0.78 (inactive)
5,Cc1nonc1NC(=O)c1ccccc1Br,-0.0424 (inactive)
6,COC(=O)c1oc2ccc(Br)cc2c1NC(C)=O,0.0355 (inactive)
7,Cc1cc(/C=N/n2cnnc2)c(C)n1-c1ccc2ncccc2c1,-0.264 (inactive)
8,O=C(Nc1c(C(=O)N2CCCCC2)cnn1-c1ccccc1)c1ccco1,-0.19 (inactive)
9,CN1C(=O)CC(N2CCN(c3ccccn3)CC2)C1=O (stereo not given),-0.0528 (inactive)
10,COc1ccc(-n2c(Cc3cccn3C)nnc2SCC(=O)Nc2cc(C)cc(C)c2)cc1,11.4 (active)
11,Cc1cc(C(=O)O)c(S(C)(=O)=O)s1,0.833 (inactive)
12,O=S(=O)(c1cccs1)N1CCN(Cc2ccccc2)CC1,0.549 (inactive)
13,COc1ccc(-n2nc3c(c2NC(=O)Cc2cccc(C)c2)CS(=O)C3)cc1 (stereo not given),0.123 (inactive)
14,Cc1cc(Cl)c(S(=O)(=O)NCc2cccnc2)cc1OCC(N)=O,0.213 (inactive)
15,COc1ccc(-c2nn3c(-c4ccccc4)nnc3s2)cc1OC,8.24 (active)
16,Nc1nnc(C2CCCC2)s1,-1.25 (inactive)
17,Cc1cccn2c(=O)c3cc(C(=O)NCc4ccccn4)n(C)c3nc12,0.762 (inactive)
18,O=S(=O)(c1cccs1)N1CCc2ccccc2C1,7.95 (active)
19,Cc1ccc(C)n1C(Cc1ccccc1)C(=O)O (stereo not given),1.32 (inactive)
20,c1csc(-c2cn3c(n2)SCC3)c1,-0.433 (inactive)
21,COc1ccc(CCNC(=O)c2cc3sccc3n2C)cc1OC,4.1 (active)
22,CC(C[N+](C)(C)C)OC(N)=O (stereo not given),0.394 (inactive)
23,CCCCn1nc(C(=O)N2CCc3ccccc32)c2ccccc2c1=O,0.35 (inactive)
24,Fc1ccc2[nH]c3c(N4CCSCC4)ncnc3c2c1,-5.42 (active)
25,CCOC(=O)C1=C(C)NC(=O)N(C(C)=O)C1c1ccc(Cl)cc1 (stereo not given),-0.258 (inactive)

row,SMILES,B-score
1,COC(=O)c1sc(NC(=O)c2csc3c2CCCC3)nc1C,0.102 (inactive)
2,CCOc1ccccc1NC(=O)C1CCN(S(=O)(=O)c2c(C)nn(C)c2C)CC1,-0.536 (inactive)
3,CC(NC(=O)CN1CCN(Cc2ccc(Cl)cc2)C1=O)c1ccc2c(c1)OCCO2 (stereo not given),-0.383 (inactive)
4,COc1ccc(CNC(=O)c2cc3c(=O)n4ccccc4nc3n(CC3CCCO3)c2=N)cc1 (stereo not given),-0.73 (inactive)
5,CCOc1ccc(Nc2oc(Cc3ccccc3)nc2C#N)cc1,3.11 (active)
6,COc1ccc(OC)c(Nc2nc(-c3ccc(O)c(O)c3)cs2)c1,-0.798 (inactive)
7,Cc1cc(C)c2c(n1)nn1c(N3CCOCC3)cc(C)nc21,1.9 (inactive)
8,Cc1onc(-c2ccccc2)c1C(=O)Nc1ccccc1C#N,-4.73 (active)
9,CC(=O)Nc1ccc(S(=O)(=O)N2CCC(N(C)CCC(C)C)CC2)cc1,-0.0927 (inactive)
10,O=C(Nc1c(Cl)cccc1Cl)C1CCC1,-0.785 (inactive)
11,CCCCn1c(SCC(=O)NCC2CCCO2)nc2ccc(N3CCOCC3)cc2c1=O (stereo not given),0.249 (inactive)
12,CCCC(C)n1[nH]c(=O)c2c(C)cc(C)nc21 (stereo not given),1.59 (inactive)
13,CCOc1cccc(-c2nnc3sc(COc4ccc(OC)cc4)nn23)c1,-0.0728 (inactive)
14,COc1ncnc2sc3c(c12)CCCC3,5.43 (active)
15,CC1=C2C(=O)OC(c3ccoc3)C2(C)CCC1 (stereo not given),-0.874 (inactive)
16,Cn1c(SCC(=O)Nc2cccc(O)c2)nnc1-c1ccc(S(=O)(=O)N2CCOCC2)cc1,0.0252 (inactive)
17,Cc1ccc2c(c1)NCC(C(=O)NC1CCC(C)CC1)O2 (stereo not given),0.396 (inactive)
18,Clc1ccc(C2CC(c3cccs3)n3ncnc3N2)cc1Cl (stereo not given),2.58 (inactive)
19,Cc1ccc(C2CC(c3cccc(Br)c3)n3nc(N)nc3N2)cc1 (stereo not given),9.49 (active)
20,CCOc1cccc(-n2nnnc2-c2ccc(OC)cc2)c1,4.33 (active)
21,CN(CCCC(=O)Nc1nccs1)S(=O)(=O)c1ccc(Cl)cc1,0.49 (inactive)
22,N#Cc1nc(COc2ccc(Cl)cc2)oc1N1CCCC1,2.09 (inactive)
23,CCN(c1ccccc1)S(=O)(=O)c1ccc(N)cc1,0.0758 (inactive)
24,CCN(CC)S(=O)(=O)c1cccc(C(=O)Nc2cc(C)nn2-c2nc(C)cc(C)n2)c1,0.0356 (inactive)
25,CC1(C)CC(=O)c2sc(N)nc2C1,-0.282 (inactive)

row,SMILES,B-score
1,Cc1ccc(C)c2[nH]c(=O)c(CCNC(=O)CC(C)C)cc12,-0.219 (inactive)
2,O=C(NCc1ccccn1)c1cc2ccccc2oc1=O,0.0147 (inactive)
3,CCOc1cc(/C=N/O)cc(Br)c1OC,10.9 (active)
4,NC(=O)C1CC=CCC1C(=O)OCC(Cl)=C(Cl)Cl (stereo not given),-0.419 (inactive)
5,Cc1ccccc1CN1CCN(CC(=O)NCc2ccccn2)C1=O,-0.577 (inactive)
6,O=C(c1ccc2c(c1)OCCO2)C1CCN(S(=O)(=O)c2cccc(F)c2)CC1,0.0652 (inactive)
7,COc1cc(NS(=O)(=O)c2ccccc2)ccc1-n1nc(C)cc1C,-0.763 (inactive)
8,CC1CCc2c(sc3c2C2=NS(=O)(=O)CCN2C=N3)C1 (stereo not given),1.19 (inactive)
9,COCCNC(=O)Cn1cc2c(n1)CCCCC2,-0.978 (inactive)
10,CCOC(=O)c1[nH]c2c(c1C)C(=O)CC(c1ccc(N(C)C)cc1)C2 (stereo not given),-1.04 (inactive)
11,c1ccc(-c2[nH]ncc2-c2nc3ccccc3[nH]2)cc1,0.738 (inactive)
12,O=C(OCc1ccccc1F)c1ccc2c(c1)OCCO2,0.452 (inactive)
13,COc1cc(-c2nc(-c3ccncc3)no2)cc(OC)c1OC,0.324 (inactive)
14,COCCNCCOCCOc1cccc(OC)c1,-0.824 (inactive)
15,COc1ccc(-n2c(SC)nc(O)cc2=O)cc1,0.0194 (inactive)
16,CC(=O)NC(C)c1nc2ccccc2n1Cc1ccccc1F (stereo not given),0.517 (inactive)
17,O=c1c2ccccc2nc(CSc2nnnn2-c2ccccc2)n1-c1ccccc1,0.263 (inactive)
18,O=C(c1cccc(C(=O)N2CCc3ccccc32)n1)N1CCc2ccccc21,0.928 (inactive)
19,CCCOC(=O)Nc1sc2c(c1C(=O)OCC)CCC2,-0.0171 (inactive)
20,CC1CCN(c2nc3c(c(=O)[nH]c(=O)n3C)n2CCCc2ccccc2)CC1,3.73 (active)
21,O=C(CCCCn1c(=O)[nH]c2ccccc2c1=O)NCc1ccc2c(c1)OCO2,0.766 (inactive)
22,CC1(C)CC(=O)NC=C(c2ccccc2)C1,-0.105 (inactive)
23,Cc1cc2c(cc1C)NC(c1ccccn1)C1=C(CC(C)(C)CC1=O)N2 (stereo not given),-0.653 (inactive)
24,COc1ccc(-n2nnc3c(=O)n(CC(=O)N4CCC(Cc5ccccc5)CC4)cnc32)cc1,-0.0249 (inactive)
25,Cc1cccc(N2CCN(Cc3c(C)n(C)n(-c4ccccc4)c3=O)CC2)c1C,-0.359 (inactive)
